Calls of active or inactive are those of the source. No rule for the calls is given here.
Biological target: Apoptosis regulator Bcl-2 (Homo sapiens) (UniProt P10415)
Experiment: inhibitors of Bim-Bcl-2 binding, confirmation, biochemical, dose response, multiplexed HTS hits (AID 2075)
Settings: bead-based flow cytometry, Bim peptide-Bcl-2 binding; series mostly up to 100 µM; inhibition of binding: at the top concentration

Sequence of Apoptosis regulator Bcl-2 (Homo sapiens) (P10415 whole entry, looked up): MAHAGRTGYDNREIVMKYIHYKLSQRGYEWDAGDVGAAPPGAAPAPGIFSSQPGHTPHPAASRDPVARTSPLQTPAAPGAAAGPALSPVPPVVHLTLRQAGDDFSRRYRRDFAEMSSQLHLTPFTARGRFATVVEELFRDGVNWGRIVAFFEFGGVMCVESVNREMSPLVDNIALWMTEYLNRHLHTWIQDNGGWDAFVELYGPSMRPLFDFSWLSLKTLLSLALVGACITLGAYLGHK

Inhibition of binding, inactive:
CCN1C(=O)/C(=C\C=C2/C=CC=CN2CC)SC1=S 10, O=C1C(Cl)=C(N2CCN(c3ccccc3[N+](=O)[O-])CC2)C(=O)c2ccccc21 24.7, CCN(CC)c1ccc(NC(=O)c2ccccc2F)cc1S(=O)(=O)Nc1ccccc1OC -0.748, CNC(CC(=O)c1ccc([N+](=O)[O-])cc1)C(Cl)(Cl)Cl (configuration not stated) 7.69, Cc1cc(-c2cc(-c3ccc(Cl)cc3)nc(N)c2C#N)co1 8.08, Cc1ccc(-c2cc(-c3ccc(C)o3)nc(N)c2C#N)cc1 8.62, COc1ccc(N2C(=O)C(Cl)=C(NC3C(=O)N(c4ccccc4)N(C)C3C)C2=O)cc1 (configuration not stated) 7.79, COc1ccc(N2C(=O)C(Cl)=C(Oc3cccc(OC)c3)C2=O)cc1 -0.371, Cc1ccc(-c2cc(C(=O)Nc3nccs3)c3ccccc3n2)o1 14, O=C(Nc1nnc(COc2ccc(Cl)cc2)s1)c1ccco1 5.1, CCOc1ccccc1CNc1ccc(O)cc1 8.87, CNC1CCC(Br)CC(C(=O)/C=C/c2cccc(OC)c2OC)C1=O (configuration not stated) 45.8, Oc1ccc(NCc2ccccc2OCc2ccccc2)cc1 0.638, COc1ccccc1-n1c(-c2ccccc2)c[nH]c1=S 3.39, O=c1c2c(n3nnnc3n1Cc1ccccc1)-c1ccccc1CC21CCCC1 5.06, O=C1c2ccccc2C(=O)N1CN(C(=O)COc1ccc(Cl)cc1Cl)c1cccc(F)c1 -1.03, O=C1/C(=C\c2ccco2)NC(=S)N1c1ccccc1 15.2, O=C(/C=C/c1ccc(-c2ccccc2[N+](=O)[O-])o1)c1ccccc1 9.32, S=c1[nH]cc(-c2ccccc2)n1-c1ccccc1 3.09, CCN(CC)c1ccc(NC(=O)c2ccccc2Br)cc1S(=O)(=O)Nc1ccccc1OC -5.4, Cc1nnc(Sc2cc(NCCO)c([N+](=O)[O-])c3nonc23)s1 19.9, Cc1ccc(-c2cc(-c3ccc(F)cc3)c(C#N)c(N)n2)o1 5.04, CCN(CC)c1ccc(NC(=O)COc2ccccc2C)cc1S(=O)(=O)Nc1ccccc1OC -2.61, CC(=O)Nc1ccc(-n2cc(-c3ccccc3)[nH]c2=S)cc1 -2.08, C=CS(=O)(=O)c1sc(Cl)c(N2CCOCC2)c1[N+](=O)[O-] 33.7, COc1cc(CNc2ccc3[nH]c(=O)[nH]c3c2)cc(Br)c1OCC(=O)NC(C)(C)C 5.93, COc1cc(N=C2SSNC2Cl)c(OC)cc1Cl (configuration not stated) 29.2

Source: PubChem BioAssay AID2075 (NMMLSC, 2009)
